# A selection: hits, their analogues and other compounds. The true share with any hit is near 3.2%.
# DENV2 CPE rescue: inhibitors of DENV2 cytopathic effect, primary screen, cell-based, plate reader, single concentration. DENV2-infected cells, cytopathic effect rescue. CPE inhibition, % at 9.99 µM. 1.7% of 350,000 active; in the data active = CPE inhibition above about 20%, passing the limit was not always enough; tested in BHK-21 cells
# GSIS activator: GLuc luminescence reporter in INS-1E cells, primary screen for activators of glucose-dependent secretion of insulin; INS-1E GLuc reporter insulin secretion, 2-3 h; activation, % at 16.6 µM; 0.61% of 370,000 active; AID 743287, 2014;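 active = lowest replicate activation of at least 40%, so every replicate reaches that level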
# ERAP1 inh: human ERAP1 aminopeptidase inhibitors, primary screen, biochemical, single point, plate reader | Endoplasmic reticulum aminopeptidase 1 (Homo sapiens), Q9NZ08 | recombinant ERAP1, Leu-AMC fluorescence, 60 min | inhibition, % at 10.7 µM | 0.15% of 340,000 active;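 active = mean replicate inhibition of at least 30%, or all replicates individually reaching that 30% level; inactive = mean below 30% and not every replicate reaching it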
# Target sequence (Q9NZ08 whole entry, looked up): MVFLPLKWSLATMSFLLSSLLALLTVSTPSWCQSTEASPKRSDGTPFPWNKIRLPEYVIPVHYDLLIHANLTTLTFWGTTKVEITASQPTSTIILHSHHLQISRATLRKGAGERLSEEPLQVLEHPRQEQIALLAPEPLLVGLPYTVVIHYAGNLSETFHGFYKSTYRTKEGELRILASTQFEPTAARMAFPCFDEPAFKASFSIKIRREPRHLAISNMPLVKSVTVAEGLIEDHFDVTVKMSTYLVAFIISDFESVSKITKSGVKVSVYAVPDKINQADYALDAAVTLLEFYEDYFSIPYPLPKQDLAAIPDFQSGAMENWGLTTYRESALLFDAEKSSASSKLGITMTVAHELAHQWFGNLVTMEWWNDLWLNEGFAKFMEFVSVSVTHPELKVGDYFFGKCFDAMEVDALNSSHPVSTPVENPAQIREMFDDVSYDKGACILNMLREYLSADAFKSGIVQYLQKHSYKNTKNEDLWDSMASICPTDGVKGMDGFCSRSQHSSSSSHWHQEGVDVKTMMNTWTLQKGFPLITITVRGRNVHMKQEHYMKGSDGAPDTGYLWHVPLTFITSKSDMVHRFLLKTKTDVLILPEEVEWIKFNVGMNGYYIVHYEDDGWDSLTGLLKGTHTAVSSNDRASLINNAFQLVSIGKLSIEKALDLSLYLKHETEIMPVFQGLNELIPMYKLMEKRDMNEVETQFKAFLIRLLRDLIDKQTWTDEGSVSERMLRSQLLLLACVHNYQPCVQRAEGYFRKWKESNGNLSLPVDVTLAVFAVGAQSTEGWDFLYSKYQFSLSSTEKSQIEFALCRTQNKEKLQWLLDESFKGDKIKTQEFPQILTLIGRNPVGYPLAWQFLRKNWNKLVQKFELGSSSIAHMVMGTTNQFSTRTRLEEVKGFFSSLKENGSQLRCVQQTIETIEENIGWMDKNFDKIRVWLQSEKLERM
# CaV13 ICDI inh: Primary screen for inhibitors of IQ motif and Ca2+-dependent inactivation inhibitor domain binding in CACNA1D, Förster resonance energy transfer in living cells, …; HEK cells, CFP/YFP FRET ICDI-IQ, plate reader, 10 min; percent FRET-ratio fall versus neutral wells; inhibition, % at 12.3 µM; AID 743397; 0.098% of 340,000 active;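 active = mean replicate inhibition of at least 30% and at least 1% of replicates passing that level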
# rRNA inh HTS: reduced GFP signal of wild-type E. coli, primary screen, bacterial rRNA inhibitor project, GFP/RFP fluorescence, OD600, single point. 1.6% of 350,000 active. E. coli WT GFP vs humanized-ribosome RFP mutants, 24 h; hits give low values; DMSO median 0, no signal -100. GFP signal change (wild-type ribosome), % (test concentration not listed). AID 720706, 2013;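 active = significant combined selectivity score with lowered wild-type GFP, culture density cut under 30%, mutant RFP and density less affected; inactive = any of these conditions unmet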
# PGC1a acetyl inh: inhibitors of PGC1a acetylation signal, primary screen, cell-based, U2OS, AlphaScreen, inhibitor mode. 0.17% of 350,000 active. inhibition, % at 15.6 µM. AlphaScreen anti-acetyl-lysine; with virally co-expressed GCN5 acetyltransferase;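 active = every replicate shows inhibition of at least 40%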
# Numbers stand for hits; i = inactive; nt = no result shown.
SMILES,DENV2 CPE rescue,GSIS activator,ERAP1 inh,CaV13 ICDI inh,rRNA inh HTS,PGC1a acetyl inh
O=C(c1ccc(Cl)cc1)C(CN1CCCC1)c1ccccc1 (stereo not drawn),i,i,i,i,i,nt
O=C(N/N=C/c1cc2c(cc1Cl)OCO2)c1ccncc1,nt,i,nt,i,nt,nt
CCCN1C[C@H](C)[C@@H](OC)CN(C)C(=O)c2ccc(NC(=O)C3CC3)cc2OC[C@H]1C,i,i,i,nt,i,i
O=C(C[C@@H]1CC[C@@H](NC(=O)c2cnccn2)[C@@H](CO)O1)NCc1ccccc1F,i,i,i,nt,i,i
COC(=O)c1c(-c2cc(OC)cc(OC)c2)sc2ccc(OC)cc12,i,i,i,i,i,i
O=S(=O)(NC[C@H]1CC[C@@H]2[C@@H](CN2Cc2cccc(-c3ccccn3)c2)O1)c1ccccc1,i,nt,i,nt,nt,i
C[C@H](CO)N1C[C@H](C)[C@H](CN(C)Cc2ccc(-c3ccccc3)cc2)Oc2ccc(NC(=O)CCCCCC(=O)Nc3ccccc3N)cc2CC1=O,i,i,i,nt,i,i
CC(=O)N1CC2(C1)[C@H](c1ccc(-c3ccc(C#N)cc3)cc1)[C@H](CO)N2CCC(F)(F)F,33.3,i,i,nt,i,i
CC1(C(=O)NCc2ccco2)Cc2c(-c3ccc(C(N)=O)cc3)ccnc2O1 (stereo not drawn),39.9,nt,i,i,i,i
C[C@@H]1CN([C@H](C)CO)C(=O)Cc2cc(NC(=O)CCCCCC(=O)Nc3ccccc3N)ccc2O[C@@H]1CN(C)Cc1ccc(Cl)c(Cl)c1,84,i,i,nt,i,i
CCOC(=O)N(O)c1ccc(C=Cc2ccccc2)cc1,i,i,i,i,i,49.4
O=C(CN1C(=O)NC2(CCCc3ccccc32)C1=O)c1ccc(Br)cc1 (stereo not drawn),i,i,i,i,-36.1,nt
COc1ccc(S(=O)(=O)N[C@H]2CC[C@H](CC(=O)N3CCC(Cc4ccccc4)CC3)O[C@@H]2CO)cc1,i,i,i,nt,i,i
C[C@H](CO)N1C[C@H](C)[C@H](CN(C)Cc2ccc3c(c2)OCO3)Oc2ccc(NC(=O)Cn3cnnn3)cc2C1=O,i,i,i,nt,i,i
C[C@@H]1CCCCO[C@H](CN(C)Cc2ccc(C(=O)O)cc2)[C@@H](C)CN([C@@H](C)CO)C(=O)c2cc(NC(=O)c3ccccc3)ccc2O1,i,i,i,nt,i,i
COc1ccc(NS(=O)(=O)c2cc([N+](=O)[O-])ccc2NN=Cc2ccccc2OCC(=O)O)cc1,i,nt,i,i,-32,i
O=C(CC1CC1)N[C@@H]1C[C@@H]2O[C@@H](CO)CC[C@@H]2O[C@@H]1CCc1ccc(C#Cc2ccccc2)cc1,i,nt,i,nt,nt,i
CCCN(C)C[C@@H]1Oc2cc(C#Cc3cccc(OC)c3)ccc2S(=O)(=O)N([C@@H](C)CO)C[C@@H]1C,nt,i,i,nt,i,i
CO[C@H]1/C=C/O[C@@]2(C)Oc3c(C)c(O)c4c(O)c(c5c(c4c3C2=O)NC2(CCN(CC(C)C)CC2)N=5)=NC(=O)/C(C)=C\C=C\[C@H](C)[C@H](O)[C@@H](C)[C@@H](O)[C@@H](C)[C@H](OC(C)=O)[C@@H]1C,109.7,i,i,nt,i,i
c1ccc(C(c2ccccc2)c2noc(CN3CCC(c4ccncc4)CC3)n2)cc1,i,i,i,i,-43,i
CCC(=O)Nc1ccc2c(c1)OC[C@H](C)N(C(=O)Cc1cccnc1)C[C@@H](C)[C@H](OC)CN(C)C2=O,i,i,i,nt,i,i
CCCn1c(O)c(N=NC(=O)CNC(=O)c2cccnc2)c2ccccc21,i,i,i,i,i,i
COc1ccc(Cl)cc1C(=O)OCC(=O)c1ccc[nH]1,i,i,i,i,-16.5,i
CC(C)NC(=O)Nc1ccc2c(c1)C(=O)N([C@@H](C)CO)C[C@@H](C)[C@@H](CN(C)Cc1ccccc1)O2,i,i,i,nt,i,i
CO[C@H]1CN(C)C(=O)c2cc(NC(=O)c3ccc(F)cc3)ccc2OC[C@@H](C)N(C(C)=O)C[C@H]1C,i,i,i,nt,i,i
SMILES,DENV2 CPE rescue,GSIS activator,ERAP1 inh,CaV13 ICDI inh,rRNA inh HTS,PGC1a acetyl inh
COCCN(C[C@@H]1N[C@@H](CO)[C@H]1c1ccc(-c2cccnc2)cc1)C(C)=O,30,i,i,nt,i,i
CC(C)c1ccc(NC(=S)Nc2ccc3cn[nH]c3c2)cc1,nt,i,i,i,-46,i
CNC[C@H]1Oc2ccc(N)cc2C(=O)N([C@@H](C)CO)C[C@@H]1C,i,i,i,nt,i,i
COc1cccc(-c2ccc([C@@H]3[C@@H](CO)N4C(=O)CN(C(=O)NC(C)C)C[C@@H]34)cc2)c1,i,i,i,nt,i,i
C[C@H]1CN([C@@H](C)CO)C(=O)c2c(c3ccccc3n2C)-c2ccccc2CO[C@@H]1CN(C)C(=O)Nc1ccc(F)cc1,i,i,i,nt,i,i
COc1ccc(CC2(CO)CCN(Cc3ccc4nsnc4c3)CC2)cc1,i,i,i,i,i,nt
CN(CCC1CCCCO1)C(=O)CCc1nnc(CCc2ccccc2)o1 (stereo not drawn),61,i,i,i,i,i
CCc1nc2c(OCc3ccccc3C)cccn2c1N(C)C(=O)c1ccco1,i,61,i,i,i,i
C[C@@H]1CN([C@H](C)CO)C(=O)c2cccc(NC(=O)C3CCOCC3)c2O[C@@H]1CN(C)CC1CCCCC1,i,i,i,nt,i,i
C[C@H](CO)N1C[C@H](C)[C@H](CN(C)C(=O)Cc2ccccn2)Oc2ncc(C#CC3CC3)cc2C1=O,24.7,i,i,nt,i,i
O=C(NCc1ccc2c(c1)OCO2)c1nc(S(=O)(=O)Cc2ccccc2)ncc1Cl,i,i,i,i,i,i
Cc1cc(Cl)ccc1Oc1nc(-c2ccccc2)ncc1S(C)(=O)=O,nt,149.7,nt,nt,nt,i
C[C@@H]1CN([C@@H](C)CO)C(=O)c2cc(-c3cncnc3)cnc2O[C@H]1CN(C)C(=O)Cc1cccnc1,i,i,i,nt,i,i
Cc1cccc(-c2nnn3c2nc(NCCc2ccc(S(N)(=O)=O)cc2)c2ccccc23)c1,nt,i,nt,i,nt,nt
CC=Cc1ccc2n(c1=O)C[C@H]1[C@H](CO)[C@@H](C(=O)NCc3ccc(F)cc3)N(CC)[C@@H]21 (mixture of isomers),i,i,i,nt,i,nt
O=[S@]1Oc2ccccc2-c2ccccc21,67,nt,i,i,i,i
N#C/C(=C\c1cccs1)C(=O)c1ccccc1Cl,77.9,i,i,i,i,nt
CCN(CC)CCOC(c1ccccc1)c1ccc(C)cc1 (stereo not drawn),i,i,i,i,i,nt
O=[N+]([O-])c1ccc(N/N=C/C=C/c2ccco2)cc1,i,i,nt,i,-40,i
C[C@H]1CN([C@@H](C)CO)C(=O)c2cc(C#CCN(C)C)cnc2O[C@@H]1CN(C)C(=O)Nc1ccccc1F,i,i,i,nt,i,i
O=C(c1cccc(F)c1)N1CCCCN2[C@H](CO)[C@H](c3ccc(-c4ccncc4)cc3)[C@@H]2C1,22,i,i,nt,i,i
C[C@@H]1CN([C@@H](C)CO)C(=O)c2cc(NC(=O)CCCCCC(=O)Nc3ccccc3N)ccc2O[C@H]1CN(C)Cc1ccncc1,41,i,i,nt,i,i
COc1ccc(CC(=O)NNC(=S)Nc2ccccc2)cc1Cl,i,i,i,i,-27.0,i

# Screening data: PubChem, Broad Institute
